Screens from PubChem BioAssay.
tim10-1 inh = inhibits growth of tim10-1 mutant yeast | S. cerevisiae tim10-1 ts strain growth, BacTiter-Glo, 24 h | inhibition, % at 20 µM | 330,000 compounds, 2.2% hits;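 active = inhibition of at least 40%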;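 note: mutant grown at 25 °C; 0% = DMSO wells with yeast and 100% = wells holding no yeast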
tim23-1 inh = inhibits growth of tim23-1 mutant yeast | S. cerevisiae tim23-1 growth, BacTiter-Glo luminescence, 24 h | inhibition, % at 20 µM | 330,000 compounds, 1.3% hits | AID 463212;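 active = growth inhibition of the mutant yeast at or above 50%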;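 note: temperature-sensitive mutant grown at 25 °C; plate controls were DMSO-treated mutant yeast for no effect and medium wells lacking yeast for full effect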
SKKanGAS inh = inhibitors of SKKanGAS S. pyogenes growth in kanamycin (SK-promoter or general growth effect); BacTiter-Glo, 6 h; inhibition, % at 7.5 µM; 300,000 compounds, 1.3% hits; AID 1662;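 active = mean replicate score, as percent of positive control median, at least 50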;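 note: strain carries kanamycin resistance gene driven by streptokinase promoter and grows in 40 µg/ml kanamycin; loss of luminescence reflects streptokinase promoter inhibition or plain growth inhibition; 0% = median of DMSO wells and 100% = positive control at its reference dose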
EBI2 block = EBI2 (human) antagonism. P32249. EBI2 beta-arrestin recruitment, luminescence, 7a,25-OHC stimulated. inhibition, % at 5 µM. 360,000 compounds, 0.81% hits. AID 651636; in the data active = inhibition above about 38%;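 note: enzyme fragment complementation signal reports receptor beta-arrestin coupling in cells; 0% = agonist plus DMSO wells and 100% = wells without agonist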
Target sequence (P32249 whole entry, looked up, the tested form may be a part): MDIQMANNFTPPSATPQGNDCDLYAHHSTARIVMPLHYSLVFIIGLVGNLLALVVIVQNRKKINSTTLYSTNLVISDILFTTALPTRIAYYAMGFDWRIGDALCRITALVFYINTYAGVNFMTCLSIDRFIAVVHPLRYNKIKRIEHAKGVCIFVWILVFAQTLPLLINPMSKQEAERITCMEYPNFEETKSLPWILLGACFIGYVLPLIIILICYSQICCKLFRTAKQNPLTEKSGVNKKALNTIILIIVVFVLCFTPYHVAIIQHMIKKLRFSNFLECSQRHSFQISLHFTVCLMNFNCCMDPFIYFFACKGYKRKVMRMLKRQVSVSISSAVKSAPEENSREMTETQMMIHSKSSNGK
PfHsp90 yeast 2 = inhibits growth of yeast expressing Plasmodium falciparum Hsp90; 310,000 compounds, 0.32% hits; inhibition, % at 9.4 µM; S. cerevisiae expressing PfHsp90, BacTiter-Glo ATP, 48 h; yeast lacking PDR1 and PDR3 efflux regulators;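 active = every replicate shows inhibition above about 80%, whatever the replicate mean, limit read from the data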;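 note: 0% = DMSO neutral controls and 100% = 20 µM radicicol positive controls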
TIM10 inh = growth inhibitors of TIM10 yeast strain; S. cerevisiae TIM10 strain growth, BacTiter-Glo luminescence, 24 h; inhibition, % at 10 µM; 330,000 compounds, 1.4% hits;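 active = inhibition of 40% or more at the single tested concentration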;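 note: wild-type TIM10 isogenic control strain grown at permissive 25 °C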
EBI2 antag conf = EBI2 (human) antagonism, single concentration confirmation; shares compounds with EBI2 block; EBI2 beta-arrestin luminescence, 7a,25-OHC antagonism; inhibition, % at 5 µM; 2,400 compounds, 29% hits; AID 651997;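 active = inhibition of at least 50%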
EBI2 agonist = activates EBI2, counter-screen for EBI2 antagonists; AID 652000; EBI2-expressing cells, agonist mode, luminescence, 60 min; 0% vehicle, 100% 7α,25-dihydroxycholesterol control; shares compounds with EBI2 block; activation, % at 5 µM; 2,400 tested, under 10 active;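 active = activation of at least 50%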
bGal cs = inhibits E. coli beta-galactosidase, counter-screen for EBI2 antagonists; purified beta-galactosidase, luminescent Galacton Star, 15 min; inhibition, % at 5 µM; shares compounds with EBI2 block; 2,400 compounds, 1% hits;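 active = replicate-average signal at least 3 plate SD below neutral wells, shown as high inhibition, flagging enzyme-inhibiting false positives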;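 note: 0% = DMSO wells with enzyme and 100% = wells lacking enzyme; higher means stronger loss of beta-gal luminescence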
* hit, by the source's call; ? = inconclusive; · = no result given. Most compounds without a hit are left out; they make up all but 4.7% or so of the library.

SMILES	tim10-1 inh	tim23-1 inh	SKKanGAS inh	EBI2 block	PfHsp90 yeast 2	TIM10 inh	EBI2 antag conf	EBI2 agonist	bGal cs
O=C(CSc1ccc(Cl)cc1)N1CCN(c2ccc([N+](=O)[O-])cc2Cl)CC1	-40.4	-51.1	12.3	83.7*	18.2	-21.2	37.5	-1.2	-10.8
O=C(O)c1cc(-c2ccccc2)c(N2CCOCC2)s1	2.9	3.9	8.1	-3.1	16.8	5.7	·	·	·
Cc1ccc(NC(=O)Nc2ccc3c(c2)N(C)C(=O)CS3)cc1C	-0.5	5.9	20.1	17.0	-6.0	14.0	·	·	·
CN(C)c1ccc(C(=O)C=Cc2ccc([N+](=O)[O-])cc2)cc1	·	·	·	52.7*	·	·	26.9	0.1	-7.9
O=C(NC(=S)Nc1cccc(NC(=S)NC(=O)c2ccco2)n1)c1ccco1	-66.4	-22.9	9.0	8.1	-8.2	-41.6	·	·	·
C=CCN(CC=C)C(=O)c1ccc(OC2CCN(S(=O)(=O)N(C)C)CC2)cc1	-23.7	15.1	-5.6	-6.3	-15.3	3.9	·	·	·
Cc1nc2c(-c3ccccc3)c(C)nn2c(SCC(N)=O)c1Cc1ccccc1	-18.4	-20.9	3.8	8.8	·	-4.1	·	·	·
O=C(/C=C/c1ccc(Cl)cc1)N1CCN(c2c(Cl)cccc2[N+](=O)[O-])CC1	17.6	23.8	17.3	97.9*	-30.3	10.3	90.7*	0.9	3.1
COc1ccc(COC(=O)C2CCN(C(=O)c3ccc(Cl)cc3)CC2)cc1F	-2.9	26.8	·	48.9*	-7.7	2.3	49.0	0.1	-0.1
Cc1ccc(CNC(=O)/C(C#N)=C/c2ccc(C)s2)cc1	11.9	3.6	7.8	50.8*	-3.7	-2.3	31.7	0.2	-14.8
O=C(Nc1ccc(Oc2ccccc2)nc1)C1CCCCN1Cc1cccc(OCCO)c1 (stereo not drawn)	12.7	5.3	4.0	62.5*	-22.0	2.0	57.8*	1.5	0.6
COC(=O)c1ccccc1NC(=O)c1cc2nc(C3CC3)cc(C(F)(F)F)n2n1	7.5	4.6	-7.4	32.8	6.8	14.7	·	·	·
O=C(/C=C/c1ccc2ccccc2n1)N1CCN(S(=O)(=O)c2ccc(F)cc2)CC1	27.4	32.5	1.7	50.0*	-20.3	3.5	38.8	1.2	11.3
O=C1OCC/C1=C\OCCCO/C=C1\CCOC1=O	7.5	-2.6	-1.2	-15.9	-8.4	-1.9	·	·	·
CCOC(=O)C1CCN(C(=O)c2cc3c(C)cc(C)cc3[nH]2)CC1	15.8	15.1	-1.6	45.9*	-11.8	15.4	30.7	1.4	5.0
O=S(=O)(c1ccccc1)N1CCN(CC(O)COc2ccc3c(c2)CCC3)CC1 (stereo not drawn)	38.8	38.4	16.2	83.0*	-11.6	30.7	69.2*	1.9	-4.3
COc1ccc(S(=O)(=O)N(CC(=O)NCCSc2ccccn2)c2ccccc2)cc1	12.4	8.0	-5.2	16.2	7.8	6.5	·	·	·
COc1ccc2oc(C(=O)N3CCN(C(c4ccccc4)c4ccccc4)CC3)c(C)c2c1	11.5	18.2	?	91.5*	·	23.5	68.5*	2.8	8.3
COc1ccc(Oc2nc(-c3ccncc3)nc3ccccc23)cc1	39.4	48.4	1.1	20.7	-32.5	31.7	·	·	·
Cn1ccc2ccc(C3=CC(=O)C[C@H](c4ccc(F)cc4)C3)cc21	21.2	32.5	·	55.2*	-31.1	-1.6	47.8	-1.1	-3.1
CC(C)(O)C(=O)NNC(=S)Nc1ccc(F)c(Cl)c1	5.6	12.2	-8.1	8.1	11.9	-8.7	·	·	·
CC1CCN(CC2C(=O)O[C@@H]3C[C@@]4(C)CCC[C@H](C)C4=C[C@H]23)CC(C)(C)C1 (stereo partly drawn)	22.6	32.3	5.3	-39.5	-8.2	38.6	·	·	·
O=C1C=C(c2ccc(OC(F)(F)F)cc2)C[C@@H](c2ccc(Cl)cc2)C1	24.7	32.0	·	65.1*	-5.8	16.9	35.5	-0.8	-12.2
CCCC(=O)N/N=C1\CS(=O)(=O)N(C)c2ccsc21	2.3	6.7	-3.0	-12.4	-6.1	-6.7	·	·	·
COc1cc(Cl)ccc1OCc1cc(C(=O)N2CCN(C)CC2)no1	-10.8	-4.3	0.0	-10.2	8.3	8.1	·	·	·
SMILES	tim10-1 inh	tim23-1 inh	SKKanGAS inh	EBI2 block	PfHsp90 yeast 2	TIM10 inh	EBI2 antag conf	EBI2 agonist	bGal cs
COc1ccc(CCNC(=O)CSc2cn(Cc3cccc(C)c3)c3ccccc23)cc1OC	12.7	11.2	20.1	55.0*	-22.7	2.6	29.1	-1.2	-9.0
O=C(COc1ccc([N+](=O)[O-])cc1)N1CCN(c2nnc(-c3ccccc3)c3ccccc23)CC1	-17.1	-10.9	26.2	68.1*	14.2	-9.7	35.6	-0.6	12.6
COc1ccc([C@H]2CC(=O)C=C(c3ccc4ccccc4c3)C2)cc1OC	12.3	9.9	·	61.9*	15.6	9.6	50.9*	-1.7	1.1
Cc1sc2ncnc(N3CCC(C(=O)NNC(=O)COc4ccc(Cl)cc4)CC3)c2c1C	·	·	·	51.3*	-10.6	·	36.5	1.3	7.3
COc1ccc(/C=C/C(=O)NC(=S)Nc2cc3oc4ccccc4c3cc2OC)cc1	12.3	-4.8	-3.3	65.0*	-6.8	-4.7	44.9	1.1	2.0
COc1ccc(C2=CC(=O)C[C@H](c3ccc(Cl)cc3)C2)cc1	26.3	44.7	·	49.8*	-82.7	13.2	58.8*	-2.1	-4.3
COc1cc(OC)cc(C(=O)N2CCN(C(=O)c3ccc(-c4ccccc4)cc3)CC2)c1	11.0	8.4	-10.6	89.0*	2.5	19.6	66.9*	-1.2	-1.1
Cc1cc(C)cc(NC(=O)Nc2ccc3c(c2)N(C)C(=O)CS3)c1	-11.8	-9.3	16.2	37.5*	-12.2	9.4	47.9	-1.1	-19.4
COCCNC(=O)C1(C)CCCN(C(=O)c2cc(OC)c(OC)c(OC)c2)C1 (stereo not drawn)	·	·	·	-10.7	·	·	·	·	·
O=C1c2cccc3c([N+](=O)[O-])ccc(c23)C(=O)N1CCc1ccccn1	18.3	35.2	48.4	74.8*	-3.7	11.8	40.7	-0.2	7.6
Cc1ccc(C)c2sc(NC(=O)C3CC3)nc12	39.0	37.9	3.9	0.8	10.6	37.8	·	·	·
COc1cccc(NC(=O)CN(C)C(=O)c2ccc(OCC3CCCO3)cc2)c1 (stereo not drawn)	-8.1	-8.3	·	9.6	·	4.5	·	·	·
CCOC(=O)C1CCN(S(=O)(=O)c2ccc(CC)cc2)CC1	10.9	31.5	6.0	-4.1	12.3	9.9	·	·	·
Cc1ccc(C(=O)Nc2ncc([N+](=O)[O-])s2)cc1	·	·	13.4	-2.0	0.6	·	·	·	·
Nc1ccccc1N=Cc1ccc(-c2cccc(Cl)c2)o1	28.9	40.0	-4.7	42.1*	-55.9	17.9	33.2	-1.3	-8.3
